Source: PubChem BioAssay (several laboratories)
MITF TRPM1 inh: reduces MITF-dependent TRPM1 promoter luciferase signal; SK-MEL-5 TRPM1 promoter luciferase, 24 h; inhibition, % at 12.5 µM; actives 0.83% (n = 330,000);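 active means mean inhibition across replicates of 60% or more, whatever share of single replicates reaches that level; inconclusive means some that reach 60%, reason not given; inactive means mean inhibition across replicates below 60%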
EBV LMP1 NFkB: Epstein-Barr LMP1 NF-kappaB reporter inhibition. AID 504558. inhibition, % at 12.5 µM. LMP1-induced NF-kappaB luciferase reporter cells, luminescence. actives 0.69% (n = 350,000); in the data active means inhibition above about 41%; inconclusive means no clear call, values can overlap the other calls;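 further: 0% = neutral control wells and 100% = reference inhibitor control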
HIF-2a block: HIF-2a inhibition. 786-0 RCC cells HIF-2a reporter, luciferase luminescence, overnight. inhibition, % at 18.8 µM. actives 0.72% (n = 360,000);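 active means inhibition of the luminescence signal of 40% or more relative to plate controls, in a single-dose primary screen at 18.75 µM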
KKLEB cytotox: reduces viability of KKLEB cystic fibrosis airway cells. KKLEB CF airway cells viability, ATPlite luminescence, overnight; active compounds read low; cells stimulated with P. aeruginosa culture filtrate. AID 602141. actives 0.36% (n = 360,000). activity change (cytotoxicity), % at 5 µM;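 active means corrected activity change at or below -50% at 5 µM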
CF NFkB block: blocks PAF-induced NF-kB reporter in cystic fibrosis cells. KKLEB NF-kB-GFP reporter, GFP fluorescence overnight. inhibition, % at 5 µM. actives 0.86% (n = 360,000). AID 588850;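 active means at least 50% inhibition at 5 µM, scaled per plate between neutral and stimulator controls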;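 further: PAF is a Pseudomonas aeruginosa culture filtrate used as stimulus; plate controls were PAF-stimulated DMSO wells for no effect and unstimulated DMSO wells for full effect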
Peg3 prom inh: inhibitors of Peg3 promoter; actives 1.7% (n = 360,000); inhibition, % at 20 µM; AID 588405; HeLa PEG-Prom luciferase reporter, luminescence, overnight;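 active means inhibition of at least 50% at 20 µM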
* marks the source's active call; other numbers are inactive results; ? = inconclusive; · = not tested or not shown. The list is not random: actives were taken first. Their share in the collection is about 3%.

SMILES | MITF TRPM1 inh | EBV LMP1 NFkB | HIF-2a block | KKLEB cytotox | CF NFkB block | Peg3 prom inh
COc1cccc(/C=C2/SC(=S)N(CCCC(=O)Nc3ccc(O)cc3)C2=O)c1 | -9 | 31 | 20 | -16 | 21 | 99*
O=C(O)COc1ccccc1/C=N/Nc1ccc(S(=O)(=O)N2CCOCC2)cc1[N+](=O)[O-] | 3 | 2 | 18 | 8 | -8 | 68*
O=[N+]([O-])c1cccc(N=Nc2ccc(O)cc2O)c1 | -3 | -1 | -154 | -41 | 66* | -59
O=C(N/N=C/c1cc2ccccc2nc1Cl)/C(=C/c1cccs1)NC(=O)c1ccccc1 | 10 | -4 | 18 | 10 | -30 | 66*
COc1ccc(C(=O)N/C(=C/c2cccs2)c2nc3ccccc3[nH]2)cc1OC | -6 | -5 | -12 | -2 | -10 | -7
CCOc1ccc(OCc2cccc(C(=O)Nc3ccc(CN4CCCCC4)cc3)c2)cc1 | 26 | 4 | -9 | -18 | 28 | 50*
CC(C)(c1ccccc1)c1ccc(OCCCN2CCNCC2)cc1 | 31 | 4 | 16 | 2 | 6 | 79*
COc1cc(Br)c(/C=C/c2ccc3cccc(O)c3n2)cc1OC | -3 | 8 | -11 | -3 | 13 | -47
C=CC[n+]1ccc(/C=C2\C=Cc3cc(C)ccc3N2CC)c2ccccc21 | 84* | 56* | -18 | -33 | 48 | 43
Cn1c(-c2ccccc2)cnc1SCC(=O)N1CCCc2ccccc21 | 3 | -1 | -25 | -15 | 20 | -27
Cc1cc(C(=O)c2ccc(Cl)cc2)c(NC(=O)CCl)s1 | 20 | -1 | 4 | -46 | 48 | 89*
O=C(Nc1c(-c2ccc(Cl)cc2)[nH][nH]c1=O)c1ccccc1Cl | · | · | 11 | 16 | -19 | -5
O=C(O)c1cccc2c1C(=O)c1ccccc1-2 | 17 | -2 | 19 | -2 | 5 | 3
C(=C\c1ccccc1)/C=N/Nc1nc(N2CCCCC2)nc(N2CCCCC2)n1 | -7 | -6 | 1 | -16 | -2 | 51*
COC(=O)C[C@H]1C[C@H]2c3cc(NS(=O)(=O)c4ccc(OC)cc4)ccc3O[C@H]2[C@H](CO)O1 | · | -4 | -3 | 1 | -7 | -8
CCOC(=O)C1CCN(C(=O)c2ccc3c(=O)n4nc(Nc5ccccc5OC)sc4nc3c2)CC1 | · | 0 | -3 | -2 | -10 | 16
CCOc1ccc(Oc2ccc(NS(=O)(=O)c3ccc(CCC(=O)O)cc3)cc2)cc1 | · | -5 | 0 | -8 | 16 | -4
Cc1cc(=O)c2c(=O)[nH][nH]c2[nH]1 | · | -11 | 6 | 3 | 4 | -1
C=CCC[C@H](CCCCC)OC(=O)/C=C/[C@@H](O)[C@H](O)C[C@H](O)CC=C | · | · | 17 | · | · | ·
COc1cccc(NC(=O)CN(C)C(=O)c2cc(-c3ccccc3)nc3ccc(C)cc23)c1 | 6 | 3 | -6 | 4 | -6 | 27
COc1ccc(C(c2sc3nc(C)nn3c2O)N2CCC(C(N)=O)CC2)cc1OC (stereo not drawn) | 0 | 72* | 6 | 11 | -30 | -9
COC1=C(N)C(=O)c2nc(C)ccc2C1=O | 113* | 1 | 1 | 3 | 57* | 34
Cc1c(N=Cc2ccc(O)c(Br)c2)cccc1[N+](=O)[O-] | -1 | 47* | 2 | 4 | -13 | 18
COc1ccc(C(=O)c2ccc(Cl)c([N+](=O)[O-])c2)cc1 | 64* | 4 | 25 | -44 | 64* | 19
COc1cc(C(=O)Nc2nnc(C(C)(C)C)s2)c([N+](=O)[O-])cc1OC | -3 | -4 | 10 | -5 | 2 | 62*
SMILES | MITF TRPM1 inh | EBV LMP1 NFkB | HIF-2a block | KKLEB cytotox | CF NFkB block | Peg3 prom inh
Cc1noc(C)c1S(=O)(=O)NC(=O)C1(C)CCN1C(=O)Cc1ccc(Cl)cc1Cl (stereo not drawn) | · | · | 0 | 6 | 10 | 8
O=c1[nH]c(=O)n(C(c2ccccc2)(c2ccccc2)c2ccccc2)cc1N(CCO)CCO | -4 | -6 | 2 | 8 | 16 | 20
Cn1c(SCC(=O)N/N=C/c2ccc([N+](=O)[O-])s2)nnc1-c1ccccc1 | 71* | -9 | 16 | -14 | -3 | 64*
COc1cccc2c1C(=O)c1c(O)c3c(c(O)c1C2=O)CC(O)(C(=O)CO)CC3OC1CC(N(C)C)C(O)C(C)O1 (stereo not drawn) | 69* | 87* | 38 | -37 | 76* | 93*
CC[C@]12c3[nH]c4ccc(Cl)cc4c3CCN1C(=O)[C@@H](CC(=O)NC/C=C(\C)CCC=C(C)C)C[C@@H]2C(=O)N1CCN(C(=O)C2CC2)CC1 | 39 | 2 | -28 | -4 | 19 | 60*
COc1cccc(C(=O)NCCN2CCC(n3c(=O)[nH]c4ccccc43)CC2)c1 | · | · | -3 | · | · | ·
O=C(/C=C/c1cn(CC(O)CN2CCCCC2)c2ccccc12)c1cccs1 (stereo not drawn) | -17 | 1 | -17 | -6 | -8 | 73*
O=C1CCCC2=C1C1(CCCC1)N=C(Nc1nc3cc(-c4ccccc4)ccc3o1)N2 | · | · | -81 | -13 | 35 | -10
O=C(NCc1ccco1)c1ccc2sc([C@H]3C[C@H](O)[C@@H](CO)O3)nc2c1 | · | · | -34 | -9 | 14 | -11
NCCNc1ccc([N+](=O)[O-])c(Sc2nc3ccccc3[nH]2)c1 | -4 | -8 | 27 | 8 | 6 | 22
C=CCn1c(SCC(=O)Nc2ccccc2OC)nc2c([nH]c3ccccc32)c1=O | 46 | -22 | 15 | -57* | 55* | 7
Cc1ccc(N2C(N)=C(C#N)C(c3cccnc3)C3=C2CC(C)(C)CC3=O)cc1 (stereo not drawn) | 8 | -12 | 0 | 2 | 0 | 17
O=C(Nc1cc(S(=O)(=O)N2CCOCC2)ccc1N1CCOCC1)c1ccc([N+](=O)[O-])s1 | 83* | -8 | -4 | 1 | -12 | 3
Cc1cc(-n2c(C)cc(C(=O)CCl)c2C)no1 | 76* | 0 | 14 | -12 | 50 | 75*
CCC(=O)Nc1ccc(C(=O)OCc2ccccc2)cc1 | -62 | 0 | -192 | -7 | -3 | -149
Cn1cc(CN2CCC(C(=O)NC(c3ccc(-c4ccccc4)cc3)c3cnccn3)CC2)c2ccccc21 (stereo not drawn) | · | · | -30 | -28 | 38 | 107*
Cc1ccc(S(=O)(=O)C[C@@H]2OC[C@H](C)N2S(=O)(=O)c2ccc(C)cc2)cc1 | · | · | -6 | · | · | ·
CC[n+]1ccccc1/C=C1\Sc2ccc(C)cc2N1C | 15 | 20 | -8 | -8 | -56 | 14
CCOc1ccc(-n2c(=S)sc3c(=O)[nH]c(SCC(=O)NC4CCCCC4)nc32)cc1 | · | -9 | 2 | 11 | -4 | 1
CC(=O)OCC(=O)C1(O)CCC2C3CCC4=CC(=O)CCC4(C)C3C(O)CC21C (stereo not drawn) | -2 | 4 | 14 | 31 | 60* | -3
Cc1cc(C(=O)OC(C)C(=O)NC2CCCCC2C)c2ccccc2n1 (stereo not drawn) | · | 18 | 9 | -10 | 7 | -1
COC(=O)/C=C/S(=O)(=O)c1ccc(NC(C)=O)cc1 | 21 | 8 | 13 | -22 | 91* | 105*
